The values below come from article PMC7862700, “An all-to-all approach to the identification of sequence-specific readers for epigenetic DNA modifications on cytosine”.

Holding throughout (assay): DAPPL (digital affinity profiling via proximity ligation, sequencing); 10 mM Tris-HCl pH 7.5, 50 mM NaCl, 1 mM DTT, 4% glycerol, room temperature, 30 min; GST-TFs on glutathione beads, 16-mer random dsDNA library, 0.1% formaldehyde crosslink after washing; high values mean tight binding
For one assay, the target named is T1, FEV (Homo sapiens, UniProt Q99581 1-238).
T1 sequence: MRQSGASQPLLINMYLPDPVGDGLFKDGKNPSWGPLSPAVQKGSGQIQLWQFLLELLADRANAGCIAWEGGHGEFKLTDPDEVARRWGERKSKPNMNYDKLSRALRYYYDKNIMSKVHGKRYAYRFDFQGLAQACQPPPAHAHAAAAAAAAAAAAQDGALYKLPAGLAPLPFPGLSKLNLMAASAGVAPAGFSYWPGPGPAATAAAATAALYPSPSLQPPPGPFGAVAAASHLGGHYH
Particulars: protein: recombinant; tags: N-terminal GST; dsDNA, one strand shown. An outline of the steps: (§1)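 After expression in yeast as GST fusions, human transcription factors were bound to glutathione beads, DNA-barcoded and mixed with a tag-only sample. The pools were incubated with 200 nmole of a 16-mer random double-stranded DNA library in Tris/NaCl/DTT/glycerol buffer (30 min, room temperature), washed and crosslinked with 0.1% formaldehyde. Proximity ligation with BsaI/T4 ligase ran for 1 h at 37 °C, before PCR amplification and sequencing on an Illumina NextSeq500. Binding signal is a hexamer's read frequency for a factor divided by its frequency for the tag-only sample.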

Another assay has as its target ETV5 (Homo sapiens, UniProt P41161 1-510). Particulars: protein: recombinant; tags: N-terminal GST; dsDNA, one strand shown. The procedure, abridged:
as §1

The target of another assay is HSF1 (Homo sapiens, UniProt Q00613 1-529). Particulars: protein: recombinant; tags: N-terminal GST; chain copies: 3; dsDNA, one strand shown. The procedure, abridged: as §1
The target of the next assay is T2, SPIC (Homo sapiens, UniProt Q8N5J4 1-248).
T2 sequence: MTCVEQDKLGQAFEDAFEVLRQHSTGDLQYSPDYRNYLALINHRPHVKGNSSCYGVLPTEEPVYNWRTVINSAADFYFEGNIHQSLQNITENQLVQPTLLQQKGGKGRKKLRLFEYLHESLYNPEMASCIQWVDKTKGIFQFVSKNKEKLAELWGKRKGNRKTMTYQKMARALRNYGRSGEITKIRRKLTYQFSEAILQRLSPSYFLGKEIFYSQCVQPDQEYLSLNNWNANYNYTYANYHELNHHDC
Particulars: protein: recombinant; tags: N-terminal GST; dsDNA, one strand shown. The procedure, abridged: as §1

A further assay deals with ELF4 (Homo sapiens, UniProt Q99607 1-663). Conditions: protein: recombinant; tags: N-terminal GST; dsDNA, one strand shown. An outline of the steps: as §1
Another assay addresses T3, ELK4 (Homo sapiens, UniProt P28324-2 1-405).
T3 sequence: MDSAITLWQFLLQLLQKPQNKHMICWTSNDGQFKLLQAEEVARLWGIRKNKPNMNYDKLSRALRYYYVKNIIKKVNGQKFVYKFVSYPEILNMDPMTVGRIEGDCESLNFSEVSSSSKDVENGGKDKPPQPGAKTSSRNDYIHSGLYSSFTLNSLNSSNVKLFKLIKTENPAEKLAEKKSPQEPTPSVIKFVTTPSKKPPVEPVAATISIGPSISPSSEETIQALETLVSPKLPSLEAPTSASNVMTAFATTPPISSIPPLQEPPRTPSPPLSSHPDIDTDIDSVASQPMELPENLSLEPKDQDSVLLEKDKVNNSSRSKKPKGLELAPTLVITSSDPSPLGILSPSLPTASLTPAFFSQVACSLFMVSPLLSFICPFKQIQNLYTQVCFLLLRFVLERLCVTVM
Particulars: protein: recombinant; tags: N-terminal GST; dsDNA, one strand shown. An outline of the steps:
as §1

The next assay concerns the target T4, ETV2 (Homo sapiens, UniProt O00321 1-342).
T4 sequence: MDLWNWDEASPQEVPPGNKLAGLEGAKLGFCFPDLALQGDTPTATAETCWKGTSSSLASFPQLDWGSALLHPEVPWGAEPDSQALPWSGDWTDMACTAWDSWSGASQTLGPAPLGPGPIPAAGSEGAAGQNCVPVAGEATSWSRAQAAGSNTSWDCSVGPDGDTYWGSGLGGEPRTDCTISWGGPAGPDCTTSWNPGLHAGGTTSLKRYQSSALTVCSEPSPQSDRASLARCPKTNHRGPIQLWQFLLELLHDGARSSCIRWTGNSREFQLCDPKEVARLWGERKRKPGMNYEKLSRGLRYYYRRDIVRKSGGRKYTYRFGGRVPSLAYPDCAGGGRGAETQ
Particulars: protein: recombinant; tags: N-terminal GST; dsDNA, one strand shown. An outline of the steps:
as §1

In another assay the target is T5, ELF3 (Homo sapiens, UniProt P78545 1-371).
T5 sequence: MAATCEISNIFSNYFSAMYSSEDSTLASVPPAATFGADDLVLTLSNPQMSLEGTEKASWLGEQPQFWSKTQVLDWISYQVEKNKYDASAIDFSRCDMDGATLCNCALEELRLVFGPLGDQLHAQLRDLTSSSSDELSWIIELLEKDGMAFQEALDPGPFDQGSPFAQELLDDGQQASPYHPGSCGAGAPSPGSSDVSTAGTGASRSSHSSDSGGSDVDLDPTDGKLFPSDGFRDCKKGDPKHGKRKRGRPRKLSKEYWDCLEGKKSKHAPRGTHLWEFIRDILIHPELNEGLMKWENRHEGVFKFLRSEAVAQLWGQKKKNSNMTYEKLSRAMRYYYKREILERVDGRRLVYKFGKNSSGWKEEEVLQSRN
Particulars: protein: recombinant; tags: N-terminal GST; dsDNA, one strand shown. The procedure, abridged:
as §1

In the next assay the target is CRX (Homo sapiens, UniProt O43186 1-299). Conditions: protein: recombinant; tags: N-terminal GST; dsDNA, one strand shown. The procedure, abridged:
as §1

The target in another assay is ETV1 (Homo sapiens, UniProt P50549 1-477). Conditions: protein: recombinant; tags: N-terminal GST; dsDNA, one strand shown. An outline of the steps:
as §1

The target of a further assay is T6, ERF (Homo sapiens, UniProt P50548 1-548).
T6 sequence: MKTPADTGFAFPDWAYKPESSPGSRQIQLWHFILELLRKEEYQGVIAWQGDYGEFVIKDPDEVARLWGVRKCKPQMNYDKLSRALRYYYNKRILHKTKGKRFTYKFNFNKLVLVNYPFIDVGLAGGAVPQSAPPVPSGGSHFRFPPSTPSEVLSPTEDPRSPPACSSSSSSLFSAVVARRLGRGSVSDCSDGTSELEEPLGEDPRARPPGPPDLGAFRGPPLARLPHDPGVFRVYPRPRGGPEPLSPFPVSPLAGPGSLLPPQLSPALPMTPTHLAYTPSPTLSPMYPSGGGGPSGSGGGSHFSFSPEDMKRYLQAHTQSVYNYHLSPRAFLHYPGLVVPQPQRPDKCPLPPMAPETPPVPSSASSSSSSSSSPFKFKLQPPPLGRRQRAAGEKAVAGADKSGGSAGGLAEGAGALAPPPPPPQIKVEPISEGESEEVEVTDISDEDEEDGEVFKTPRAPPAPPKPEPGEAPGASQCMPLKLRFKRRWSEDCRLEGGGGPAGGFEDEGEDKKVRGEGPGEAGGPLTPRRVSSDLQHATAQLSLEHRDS
Particulars: protein: recombinant; tags: N-terminal GST; dsDNA, one strand shown. The procedure, abridged:
as §1

Another assay has as its target T7, ETV3L (Homo sapiens, UniProt Q6ZN32 1-361).
T7 sequence: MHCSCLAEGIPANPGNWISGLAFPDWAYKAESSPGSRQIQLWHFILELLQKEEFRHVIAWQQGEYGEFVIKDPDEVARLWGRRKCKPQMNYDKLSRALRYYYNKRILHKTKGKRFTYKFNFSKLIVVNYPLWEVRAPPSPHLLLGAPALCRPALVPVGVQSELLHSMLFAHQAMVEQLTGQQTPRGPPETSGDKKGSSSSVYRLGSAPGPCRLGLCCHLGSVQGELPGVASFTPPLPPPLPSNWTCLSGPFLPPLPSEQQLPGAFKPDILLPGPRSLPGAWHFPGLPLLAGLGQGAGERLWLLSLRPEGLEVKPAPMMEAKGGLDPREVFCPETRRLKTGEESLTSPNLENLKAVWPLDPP
Particulars: protein: recombinant; tags: N-terminal GST; dsDNA, one strand shown. An outline of the steps:
as §1

Another assay has as its target T8, ETS2 (Homo sapiens, UniProt P15036 1-469).
T8 sequence: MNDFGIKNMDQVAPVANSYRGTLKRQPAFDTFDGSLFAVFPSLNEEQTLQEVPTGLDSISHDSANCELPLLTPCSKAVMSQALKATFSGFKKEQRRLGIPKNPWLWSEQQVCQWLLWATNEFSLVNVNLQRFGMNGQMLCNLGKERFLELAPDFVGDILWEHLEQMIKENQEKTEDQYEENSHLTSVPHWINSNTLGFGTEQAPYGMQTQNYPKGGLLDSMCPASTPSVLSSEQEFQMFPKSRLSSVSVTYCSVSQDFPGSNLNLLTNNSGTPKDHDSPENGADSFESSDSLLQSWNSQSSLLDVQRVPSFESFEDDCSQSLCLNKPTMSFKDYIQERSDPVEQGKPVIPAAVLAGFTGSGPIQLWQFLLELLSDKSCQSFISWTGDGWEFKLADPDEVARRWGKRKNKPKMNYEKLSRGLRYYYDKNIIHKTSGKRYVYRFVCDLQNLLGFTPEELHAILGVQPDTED
Conditions: protein: recombinant; tags: N-terminal GST; dsDNA, one strand shown. An outline of the steps:
as §1

In a further assay the target is T9, SPDEF (Homo sapiens, UniProt O95238 1-335).
T9 sequence: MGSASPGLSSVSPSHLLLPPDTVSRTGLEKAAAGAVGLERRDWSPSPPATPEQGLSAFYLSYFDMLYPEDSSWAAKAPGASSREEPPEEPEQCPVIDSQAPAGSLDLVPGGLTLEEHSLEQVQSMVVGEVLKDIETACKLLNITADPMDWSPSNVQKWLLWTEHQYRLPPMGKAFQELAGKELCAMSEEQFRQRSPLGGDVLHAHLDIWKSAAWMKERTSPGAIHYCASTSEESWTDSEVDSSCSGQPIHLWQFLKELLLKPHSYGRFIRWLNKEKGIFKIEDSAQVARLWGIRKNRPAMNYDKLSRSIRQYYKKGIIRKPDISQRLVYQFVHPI
Particulars: protein: recombinant; tags: N-terminal GST; dsDNA, one strand shown. The procedure, abridged:
as §1

In the next assay the target is T10, ETV7 (Homo sapiens, UniProt Q9Y603 1-341).
T10 sequence: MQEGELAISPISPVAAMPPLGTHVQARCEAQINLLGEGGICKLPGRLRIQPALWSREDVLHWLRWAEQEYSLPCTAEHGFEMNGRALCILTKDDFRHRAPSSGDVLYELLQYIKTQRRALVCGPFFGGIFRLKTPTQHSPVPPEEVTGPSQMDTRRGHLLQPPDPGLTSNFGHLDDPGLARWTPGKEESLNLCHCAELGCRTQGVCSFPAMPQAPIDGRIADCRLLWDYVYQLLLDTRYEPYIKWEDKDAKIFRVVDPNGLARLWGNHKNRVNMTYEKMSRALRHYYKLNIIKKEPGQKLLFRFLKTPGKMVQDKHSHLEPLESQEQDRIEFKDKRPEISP
Particulars: protein: recombinant; tags: N-terminal GST; dsDNA, one strand shown. An outline of the steps: as §1

The target of a further assay is T11, ELF5 (Homo sapiens, UniProt Q9UKW6-2 1-255).
T11 sequence: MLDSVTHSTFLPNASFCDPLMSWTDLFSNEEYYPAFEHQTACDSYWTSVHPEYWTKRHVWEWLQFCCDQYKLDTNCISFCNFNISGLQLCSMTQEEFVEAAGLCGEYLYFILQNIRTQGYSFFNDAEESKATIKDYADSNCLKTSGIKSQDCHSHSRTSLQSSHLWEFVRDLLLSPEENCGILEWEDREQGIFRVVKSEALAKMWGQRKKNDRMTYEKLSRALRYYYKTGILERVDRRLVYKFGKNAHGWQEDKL
Conditions: protein: recombinant; tags: N-terminal GST; dsDNA, one strand shown. An outline of the steps: as §1

The target of another assay is T12, ETV3 (Homo sapiens, UniProt P41162-2 1-143).
T12 sequence: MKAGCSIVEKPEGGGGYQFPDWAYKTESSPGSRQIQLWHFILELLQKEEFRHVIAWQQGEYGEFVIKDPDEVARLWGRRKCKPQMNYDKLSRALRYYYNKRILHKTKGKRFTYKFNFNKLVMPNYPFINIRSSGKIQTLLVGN
Particulars: protein: recombinant; tags: N-terminal GST; dsDNA, one strand shown. An outline of the steps: as §1

The target in another assay is ETV6 (Homo sapiens, UniProt P41212 1-452). Particulars: protein: recombinant; tags: N-terminal GST; dsDNA, one strand shown. An outline of the steps: as §1
Chain of ETV6 (P41212 whole entry): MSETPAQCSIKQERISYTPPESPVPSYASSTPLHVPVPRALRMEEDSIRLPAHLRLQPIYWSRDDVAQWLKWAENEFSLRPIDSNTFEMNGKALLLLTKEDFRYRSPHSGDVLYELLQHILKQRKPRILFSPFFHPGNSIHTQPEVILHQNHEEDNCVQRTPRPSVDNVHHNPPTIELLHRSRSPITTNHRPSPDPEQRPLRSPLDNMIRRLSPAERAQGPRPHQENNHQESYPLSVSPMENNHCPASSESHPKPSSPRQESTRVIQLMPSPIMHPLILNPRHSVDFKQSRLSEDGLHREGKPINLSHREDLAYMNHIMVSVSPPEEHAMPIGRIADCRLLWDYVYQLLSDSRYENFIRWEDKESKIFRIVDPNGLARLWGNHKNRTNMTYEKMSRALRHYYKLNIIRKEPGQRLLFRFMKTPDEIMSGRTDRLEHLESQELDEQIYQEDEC

Chain of CRX (O43186 whole entry): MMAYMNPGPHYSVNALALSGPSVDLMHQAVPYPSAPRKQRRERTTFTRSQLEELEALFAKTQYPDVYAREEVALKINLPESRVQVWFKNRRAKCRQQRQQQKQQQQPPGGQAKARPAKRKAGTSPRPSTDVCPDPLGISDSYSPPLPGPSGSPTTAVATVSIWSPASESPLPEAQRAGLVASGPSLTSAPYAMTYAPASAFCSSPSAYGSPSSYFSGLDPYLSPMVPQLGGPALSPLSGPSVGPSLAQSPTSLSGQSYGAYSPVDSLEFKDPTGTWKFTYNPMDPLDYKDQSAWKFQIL
Chain of ETV1 (P50549 whole entry): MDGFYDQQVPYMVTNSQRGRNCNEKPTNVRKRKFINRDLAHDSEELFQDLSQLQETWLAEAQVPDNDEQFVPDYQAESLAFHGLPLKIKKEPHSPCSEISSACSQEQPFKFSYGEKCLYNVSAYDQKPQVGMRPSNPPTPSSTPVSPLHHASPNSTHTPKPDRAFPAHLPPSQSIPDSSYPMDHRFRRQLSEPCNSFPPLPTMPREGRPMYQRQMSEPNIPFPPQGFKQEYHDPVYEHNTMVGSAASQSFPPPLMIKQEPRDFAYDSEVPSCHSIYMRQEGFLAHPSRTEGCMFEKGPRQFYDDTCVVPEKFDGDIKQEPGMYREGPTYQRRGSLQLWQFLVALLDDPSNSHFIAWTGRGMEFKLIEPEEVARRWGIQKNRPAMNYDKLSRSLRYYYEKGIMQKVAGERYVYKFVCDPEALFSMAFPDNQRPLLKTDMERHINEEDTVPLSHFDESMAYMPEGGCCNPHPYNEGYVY
Chain of ETV5 (P41161 whole entry): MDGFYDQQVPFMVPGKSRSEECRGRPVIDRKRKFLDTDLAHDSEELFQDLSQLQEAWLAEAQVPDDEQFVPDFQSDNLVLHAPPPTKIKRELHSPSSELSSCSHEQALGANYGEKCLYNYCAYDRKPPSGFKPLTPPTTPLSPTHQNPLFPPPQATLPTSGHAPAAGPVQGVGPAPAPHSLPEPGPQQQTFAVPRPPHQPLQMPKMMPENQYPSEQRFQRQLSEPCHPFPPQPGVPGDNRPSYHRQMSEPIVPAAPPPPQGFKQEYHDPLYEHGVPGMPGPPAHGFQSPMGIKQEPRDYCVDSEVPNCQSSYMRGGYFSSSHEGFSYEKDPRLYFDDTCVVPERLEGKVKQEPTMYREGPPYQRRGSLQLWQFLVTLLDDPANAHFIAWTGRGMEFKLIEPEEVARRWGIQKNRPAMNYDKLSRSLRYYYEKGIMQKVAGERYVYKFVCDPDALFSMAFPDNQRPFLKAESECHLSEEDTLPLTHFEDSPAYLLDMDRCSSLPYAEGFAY
Chain of HSF1 (Q00613 whole entry): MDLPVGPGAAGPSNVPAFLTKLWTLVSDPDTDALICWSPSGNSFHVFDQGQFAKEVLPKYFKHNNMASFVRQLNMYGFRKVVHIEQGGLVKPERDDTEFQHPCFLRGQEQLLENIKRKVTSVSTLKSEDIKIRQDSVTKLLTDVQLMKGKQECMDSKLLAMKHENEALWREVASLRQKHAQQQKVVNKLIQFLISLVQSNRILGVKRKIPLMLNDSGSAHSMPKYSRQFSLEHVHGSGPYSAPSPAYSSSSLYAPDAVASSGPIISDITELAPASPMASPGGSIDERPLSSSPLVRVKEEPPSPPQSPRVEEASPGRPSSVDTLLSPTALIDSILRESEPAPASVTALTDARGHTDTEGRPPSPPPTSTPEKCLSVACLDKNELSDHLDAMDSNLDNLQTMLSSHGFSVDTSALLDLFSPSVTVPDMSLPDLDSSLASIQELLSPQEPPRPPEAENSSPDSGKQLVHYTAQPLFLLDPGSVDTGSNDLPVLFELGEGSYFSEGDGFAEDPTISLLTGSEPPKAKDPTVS
Chain of ELF4 (Q99607 whole entry): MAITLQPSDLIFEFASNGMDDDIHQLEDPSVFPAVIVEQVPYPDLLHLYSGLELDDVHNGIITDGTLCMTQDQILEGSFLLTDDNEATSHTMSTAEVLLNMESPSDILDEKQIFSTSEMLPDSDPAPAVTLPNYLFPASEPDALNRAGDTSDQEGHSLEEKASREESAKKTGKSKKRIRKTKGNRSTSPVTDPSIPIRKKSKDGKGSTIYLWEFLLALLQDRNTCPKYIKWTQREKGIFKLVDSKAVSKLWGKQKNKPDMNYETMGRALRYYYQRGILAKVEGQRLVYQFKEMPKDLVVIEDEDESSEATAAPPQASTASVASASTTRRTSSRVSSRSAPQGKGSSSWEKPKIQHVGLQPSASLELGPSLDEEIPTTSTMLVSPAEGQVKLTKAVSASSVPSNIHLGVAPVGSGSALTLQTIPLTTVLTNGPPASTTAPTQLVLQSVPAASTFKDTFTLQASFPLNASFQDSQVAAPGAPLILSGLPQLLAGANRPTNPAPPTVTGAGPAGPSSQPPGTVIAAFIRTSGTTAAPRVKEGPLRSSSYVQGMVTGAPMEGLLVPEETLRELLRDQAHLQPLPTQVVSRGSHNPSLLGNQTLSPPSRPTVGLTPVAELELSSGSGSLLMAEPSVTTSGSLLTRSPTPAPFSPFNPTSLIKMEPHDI

Turning to ATATAC, the binding signal with FEV is 1.11 fold enrichment (6-mer frequency, TF over GST control); in the assay with ETV5, 1.16 fold enrichment (6-mer frequency, TF over GST control); in the assay with HSF1 it was 1.12 fold enrichment (6-mer frequency, TF over GST control); in the assay with SPIC, 1.17 fold enrichment (6-mer frequency, TF over GST control); with ELF4, 1.13 fold enrichment (6-mer frequency, TF over GST control); with ELK4, 1.2 fold enrichment (6-mer frequency, TF over GST control). Further, the binding signal is 1.12 fold enrichment (6-mer frequency, TF over GST control) with ETV2; 1.22 fold enrichment (6-mer frequency, TF over GST control) with ELF3; 1.08 fold enrichment (6-mer frequency, TF over GST control) with CRX; 1.21 fold enrichment (6-mer frequency, TF over GST control) in the assay with ETV1; 1.19 fold enrichment (6-mer frequency, TF over GST control) with ERF; 1.17 fold enrichment (6-mer frequency, TF over GST control) with ETV3L. Moreover, the binding signal in the assay with ETS2 is 1.26 fold enrichment (6-mer frequency, TF over GST control); in the assay with SPDEF, 1.29 fold enrichment (6-mer frequency, TF over GST control); with ETV7, 1.24 fold enrichment (6-mer frequency, TF over GST control); with ELF5, 1.12 fold enrichment (6-mer frequency, TF over GST control); with ETV3, 1.17 fold enrichment (6-mer frequency, TF over GST control); in the assay with ETV6, 1.19 fold enrichment (6-mer frequency, TF over GST control).
